In PubChem BioAssay AID1159580 (chemical genetic matrix, 2015):
Where “and” joins values, the source holds several entries; their conditions need not be identical. Equal entries are not always repeated. About 2,000 (36%) of roughly 5,500 compounds were called active. Not shown: some 18% with an inconclusive outcome. Rule as the data show it: active = normalized growth mostly below about 0.91 (no sharp cut-off); inconclusive = no clear call, values can overlap the other calls; inactive = mostly above about 0.92. The list shows a part of the results.

Assay: chemical genetic growth profiling, strain panel (AID 1159580);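 also: tested at 20 µM; growth read once vehicle control cultures reached saturation at 30 °C; 1 = growth at the plate median or of vehicle wells; lower values mean less growth of the strain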
Conditions: S. cerevisiae deletion strains, growth OD

Measured: normalized growth

CC1CCc2cc(F)cc3c(=O)c(C(=O)O)cn1c23 (configuration not stated)
inactive: locus YAL013W, strain DEP1, active compounds read low 0.985 | locus YAL021C, strain ccr4, active compounds read low 0.967 | locus YAL026C, strain drs2, active compounds read low 0.981 | locus YAL030W, strain snc1, active compounds read low 0.989 | locus YBL061C, strain skt5, active compounds read low 0.985 | locus YBR009C, strain hhf1, active compounds read low 0.987 | locus YBR021W, strain FUR4, active compounds read low 0.943 | locus YBR023C, strain chs3, active compounds read low 0.975 | locus YBR171W, strain sec66, active compounds read low 0.979 | locus YBR229C, strain ROT2, active compounds read low 0.98 | locus YBR231C, strain swc5, active compounds read low 0.997 | locus YBR279W, strain paf1, active compounds read low 0.985 | locus YCL011C, strain gbp2, active compounds read low 0.988 | locus YCL016C, strain dcc1, active compounds read low 0.977 | locus YCL029C, strain bik1, active compounds read low 0.925 | locus YCL061C, strain MRC1, active compounds read low 0.989 | locus YCL069W, strain vba3, active compounds read low 0.992 | locus YCR088W, strain abp1, active compounds read low 0.999 | locus YDL005C, strain med2, active compounds read low 0.995 | locus YDL035C, strain GPR1, active compounds read low 1 | locus YDL040C, strain nat1, active compounds read low 0.999 | locus YDL074C, strain BRE1, active compounds read low 0.972 | locus YDL101C, strain DUN1, active compounds read low 0.974 | locus YDL134C, strain PPH21, active compounds read low 0.975 | locus YDL185W, strain tfp1, active compounds read low 0.981 | locus YDL192W, strain arf1, active compounds read low 0.967 | locus YDR001C, strain nth1, active compounds read low 0.992 | locus YDR069C, strain doa4, active compounds read low 1 | locus YDR101C, strain arx1, active compounds read low 0.962 | locus YDR137W, strain rgp1, active compounds read low 0.942 | locus YDR150W, strain NUM1, active compounds read low 0.981 | locus YDR159W, strain sac3, active compounds read low 1.01 | locus YDR162C, strain NBP2, active compounds read low 0.991 | locus YDR195W, strain ref2 0.99 | locus YDR297W, strain sur2, active compounds read low 0.997 | locus YDR318W, strain mcm21, active compounds read low 0.97 | locus YDR334W, strain swr1, active compounds read low 0.986 | locus YDR335W, strain msn5, active compounds read low 0.991 | locus YDR388W, active compounds read low 0.952 | locus YDR392W, strain spt3, active compounds read low 0.941 | locus YDR502C, strain sam2, active compounds read low 0.984 | locus YEL003W, strain gim4, active compounds read low 1 | locus YEL037C, strain rad23, active compounds read low 0.993 | locus YEL061C, strain CIN8 (second series), active compounds read low 0.993 | locus YEL061C, strain CIN8, active compounds read low 0.985 | locus YER015W, strain faa2, active compounds read low 0.982 | locus YER016W, strain bim1, active compounds read low 1 | locus YER110C, active compounds read low 0.976 | locus YER111C, strain swi4, active compounds read low 0.984 | locus YER155C, strain BEM2 (second series), active compounds read low 0.994 | locus YER155C, strain BEM2, active compounds read low 0.975 | locus YER167W, strain BCK2, active compounds read low 0.988 | locus YFR010W, strain ubp6, active compounds read low 0.984 | locus YGL078C, strain dbp3, active compounds read low 0.969 | locus YGL086W, strain mad1, active compounds read low 0.987 | locus YGL167C, strain pmr1, active compounds read low 0.993 | locus YGL173C, strain kem1, active compounds read low 0.991 | locus YGL227W, strain vid30, active compounds read low 0.985 | locus YGL240W, strain doc1, active compounds read low 0.991 | locus YGL248W, strain PDE1, active compounds read low 0.984 | locus YGL253W, strain hxk2, active compounds read low 0.995 | locus YGR078C, strain PAC10, active compounds read low 0.974 | locus YGR135W, strain pre9, active compounds read low 0.974 | locus YGR229C, strain SMI1, active compounds read low 1.01 | locus YGR252W, strain gcn5, active compounds read low 1.04 | locus YHR013C, strain ard1, active compounds read low 0.965 | locus YHR027C, strain rpn1, active compounds read low 0.985 | locus YHR030C, strain SLT2, active compounds read low 0.982 and 0.978 | locus YHR079C, strain IRE1 (second series), active compounds read low 0.955 | locus YHR079C, strain IRE1, active compounds read low 0.988 | locus YHR094C, strain hxt1, active compounds read low 0.983 | locus YHR129C, strain ARP1, active compounds read low 0.977 | locus YHR142W, strain chs7, active compounds read low 0.981 | locus YHR200W, strain rpn10, active compounds read low 0.969 | locus YIL066C, strain RNR3, active compounds read low 0.974 | locus YIL073C, strain SPO22, active compounds read low 0.991 | locus YIL125W, strain kgd1, active compounds read low 0.985 | locus YIR030C, strain dcg1, active compounds read low 0.972 | locus YJL092W, strain hpr5, active compounds read low 0.988 | locus YJL095W, strain BCK1 (second series), active compounds read low 0.989 | locus YJL095W, strain BCK1, active compounds read low 0.948 and 0.982 | locus YJL115W, strain asf1, active compounds read low 0.983 | locus YJL129C, strain trk1, active compounds read low 1 | locus YJL134W, strain LCB3, active compounds read low 0.984 | locus YJL154C, strain vps35, active compounds read low 0.991 | locus YJL164C, strain tpk1, active compounds read low 0.988 | locus YJL166W, strain qcr8, active compounds read low 0.981 | locus YJL168C, strain set2, active compounds read low 0.967 | locus YJL187C, strain SWE1 (second series), active compounds read low 0.954 | locus YJL187C, strain SWE1, active compounds read low 0.989 | locus YJR043C, strain POL32, active compounds read low 0.979 | locus YJR066W, strain TOR1, active compounds read low 0.897
